Results on 11 sequences are retold here after article PMC11006913.

Holding throughout (test): PBM; 200 nM protein, PBS
Holding throughout (details): dsDNA, one strand shown

Experiment [1] has as its target T1, VENTX (Homo sapiens, UniProt O95231 78-163, R121Q).
T1 sequence: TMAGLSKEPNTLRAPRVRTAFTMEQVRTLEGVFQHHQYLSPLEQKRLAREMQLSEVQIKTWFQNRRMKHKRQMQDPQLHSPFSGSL

Experiment [2] deals with T2, VENTX (Homo sapiens, UniProt O95231 78-163, Y115F).
T2 sequence: T1 sequence with Y38F, Q44R

Experiment [3] has as its target HOXB9 (Homo sapiens, UniProt P17482 171-250, T197M).
Experiment [4] has as its target HOXC9 (Homo sapiens, UniProt P31274 178-260, K195R).
Experiment [5] concerns the target HOXA7 (Homo sapiens, UniProt P31268 116-202).
Experiment [6] has as its target HOXC10 (Homo sapiens, UniProt Q9NYD6 254-340).
In experiment [7] the target is HOXB9 (Homo sapiens, UniProt P17482 171-250).
For experiment [8], the target named is HOXC9 (Homo sapiens, UniProt P31274 178-260).
For experiment [9], the target named is HOXD13 (Homo sapiens, UniProt P35453 263-343, T313R).
Experiment [10] has as its target HOXC9 (Homo sapiens, UniProt P31274 178-260, R193K).
Experiment [11] deals with HOXD13 (Homo sapiens, UniProt P35453 263-343).
For experiment [12], the target named is HOXC10 (Homo sapiens, UniProt Q9NYD6 254-340, K271E).
Experiment [13] has as its target HOXD13 (Homo sapiens, UniProt P35453 263-343, T313A).
Experiment [14] deals with HOXB9 (Homo sapiens, UniProt P17482 171-250, R186Q).
For experiment [15], the target named is HOXC9 (Homo sapiens, UniProt P31274 178-260, R222W).
The target in experiment [16] is HOXA7 (Homo sapiens, UniProt P31268 116-202, W177C).
Experiment [17] addresses T3, VENTX (Homo sapiens, UniProt O95231 78-163).
T3 sequence: T1 sequence with Q44R

The target in experiment [18] is VAX1 (Homo sapiens, UniProt Q5SQQ9 86-172).
The target in experiment [19] is VAX1 (Homo sapiens, UniProt Q5SQQ9 86-172, T142I).
Experiment [20] has as its target VAX1 (Homo sapiens, UniProt Q5SQQ9 86-172, K157R).
Experiment [21] deals with HOXB6 (Homo sapiens, UniProt P17509 132-218, K202E).
The target of experiment [22] is HOXB6 (Homo sapiens, UniProt P17509 132-218).
The target in experiment [23] is T4, PAX4 (Homo sapiens, UniProt O43316 9-242, R200K).
T4 sequence: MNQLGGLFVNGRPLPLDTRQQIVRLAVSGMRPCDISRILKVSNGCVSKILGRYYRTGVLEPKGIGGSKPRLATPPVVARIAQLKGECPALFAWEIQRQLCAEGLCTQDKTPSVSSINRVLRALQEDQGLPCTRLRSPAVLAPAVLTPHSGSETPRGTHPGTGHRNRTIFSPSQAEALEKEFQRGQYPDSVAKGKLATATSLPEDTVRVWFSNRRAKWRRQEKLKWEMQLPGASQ

The target of experiment [24] is HOXB4 (Homo sapiens, UniProt P17483 148-234, V174I).
For experiment [25], the target named is ALX3 (Homo sapiens, UniProt O95076 139-225, N203Q).
For experiment [26], the target named is ALX3 (Homo sapiens, UniProt O95076 139-225).
The target of experiment [27] is ALX3 (Homo sapiens, UniProt O95076 139-225, N203S).
Experiment [28] deals with HOXA4 (Homo sapiens, UniProt Q00056 201-287, W262F).
Experiment [29] has as its target CRX (Homo sapiens, UniProt O43186 26-111, R41L).

Changes are numbered by the printed parent chain.

Chain of VAX1 (Homo sapiens, UniProt Q5SQQ9 86-172, T142I) (Q5SQQ9 86-172 T142I): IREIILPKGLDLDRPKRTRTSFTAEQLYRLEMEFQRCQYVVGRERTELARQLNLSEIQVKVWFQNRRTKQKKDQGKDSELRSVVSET
Chain of HOXB9 (Homo sapiens, UniProt P17482 171-250, T197M) (P17482 171-250 T197M): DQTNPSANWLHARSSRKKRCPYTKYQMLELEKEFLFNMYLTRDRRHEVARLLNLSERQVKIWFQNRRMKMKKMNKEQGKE
Chain of HOXC9 (Homo sapiens, UniProt P31274 178-260, K195R) (P31274 178-260 K195R): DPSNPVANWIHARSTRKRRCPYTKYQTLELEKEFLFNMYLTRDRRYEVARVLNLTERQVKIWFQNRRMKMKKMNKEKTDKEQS
Chain of HOXC9 (Homo sapiens, UniProt P31274 178-260, R222W) (P31274 178-260 R222W): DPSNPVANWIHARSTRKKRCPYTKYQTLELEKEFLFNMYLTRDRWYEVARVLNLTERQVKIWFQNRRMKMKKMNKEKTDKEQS
Chain of HOXB9 (Homo sapiens, UniProt P17482 171-250, R186Q) (P17482 171-250 R186Q): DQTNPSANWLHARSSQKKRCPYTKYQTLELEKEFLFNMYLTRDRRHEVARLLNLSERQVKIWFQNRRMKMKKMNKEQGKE
Chain of HOXC9 (Homo sapiens, UniProt P31274 178-260) (P31274 178-260): as the sequence (P31274 178-260 R222W) above, with W45R counted along it
Chain of VAX1 (Homo sapiens, UniProt Q5SQQ9 86-172) (Q5SQQ9 86-172): as the sequence (Q5SQQ9 86-172 T142I) above, with I57T counted along it
Chain of HOXB6 (Homo sapiens, UniProt P17509 132-218) (P17509 132-218): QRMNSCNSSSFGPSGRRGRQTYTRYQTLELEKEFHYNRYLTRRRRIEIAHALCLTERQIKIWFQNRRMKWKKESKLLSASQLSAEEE
Chain of HOXB6 (Homo sapiens, UniProt P17509 132-218, K202E) (P17509 132-218 K202E): as the sequence (P17509 132-218) above, with K71E counted along it
Chain of HOXC10 (Homo sapiens, UniProt Q9NYD6 254-340, K271E) (Q9NYD6 254-340 K271E): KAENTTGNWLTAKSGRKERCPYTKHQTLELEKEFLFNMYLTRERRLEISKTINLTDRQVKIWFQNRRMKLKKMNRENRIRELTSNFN
Chain of VAX1 (Homo sapiens, UniProt Q5SQQ9 86-172, K157R) (Q5SQQ9 86-172 K157R): as the sequence (Q5SQQ9 86-172 T142I) above, with I57T, K72R counted along it
Chain of HOXC10 (Homo sapiens, UniProt Q9NYD6 254-340) (Q9NYD6 254-340): as the sequence (Q9NYD6 254-340 K271E) above, with E18K counted along it
Chain of HOXB9 (Homo sapiens, UniProt P17482 171-250) (P17482 171-250): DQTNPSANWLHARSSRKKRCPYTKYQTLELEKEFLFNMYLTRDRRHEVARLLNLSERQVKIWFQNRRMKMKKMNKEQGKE
Chain of HOXC9 (Homo sapiens, UniProt P31274 178-260, R193K) (P31274 178-260 R193K): as the sequence (P31274 178-260 R222W) above, with R16K, W45R counted along it
Chain of HOXA7 (Homo sapiens, UniProt P31268 116-202) (P31268 116-202): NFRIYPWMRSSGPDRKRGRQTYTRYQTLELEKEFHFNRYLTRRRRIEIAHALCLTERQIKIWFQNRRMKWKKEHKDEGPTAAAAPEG
Chain of HOXA7 (Homo sapiens, UniProt P31268 116-202, W177C) (P31268 116-202 W177C): as the sequence (P31268 116-202) above, with W62C counted along it
Chain of HOXD13 (Homo sapiens, UniProt P35453 263-343, T313R) (P35453 263-343 T313R): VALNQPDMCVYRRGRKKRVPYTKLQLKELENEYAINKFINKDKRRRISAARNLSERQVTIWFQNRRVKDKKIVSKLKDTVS
Chain of HOXD13 (Homo sapiens, UniProt P35453 263-343, T313A) (P35453 263-343 T313A): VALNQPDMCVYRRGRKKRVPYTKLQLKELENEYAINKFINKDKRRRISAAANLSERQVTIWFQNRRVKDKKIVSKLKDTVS
Chain of HOXD13 (Homo sapiens, UniProt P35453 263-343) (P35453 263-343): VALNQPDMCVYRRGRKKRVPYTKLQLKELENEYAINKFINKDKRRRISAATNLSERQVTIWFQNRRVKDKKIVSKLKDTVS
Chain of ALX3 (Homo sapiens, UniProt O95076 139-225, N203Q) (O95076 139-225 N203Q): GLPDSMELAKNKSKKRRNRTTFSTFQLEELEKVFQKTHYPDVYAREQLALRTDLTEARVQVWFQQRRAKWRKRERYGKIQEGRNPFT
Chain of HOXB4 (P17483 148-234 V174I): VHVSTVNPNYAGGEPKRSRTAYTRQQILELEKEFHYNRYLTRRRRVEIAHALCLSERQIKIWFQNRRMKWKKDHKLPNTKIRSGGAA
Chain of ALX3 (Homo sapiens, UniProt O95076 139-225) (O95076 139-225): as the sequence (O95076 139-225 N203Q) above, with Q65N counted along it
Chain of ALX3 (Homo sapiens, UniProt O95076 139-225, N203S) (O95076 139-225 N203S): as the sequence (O95076 139-225 N203Q) above, with Q65S counted along it
Chain of CRX (O43186 26-111 R41L): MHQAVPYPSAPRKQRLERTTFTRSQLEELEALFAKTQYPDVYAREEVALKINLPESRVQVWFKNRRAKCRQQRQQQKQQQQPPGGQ
Chain of HOXA4 (Q00056 201-287 W262F): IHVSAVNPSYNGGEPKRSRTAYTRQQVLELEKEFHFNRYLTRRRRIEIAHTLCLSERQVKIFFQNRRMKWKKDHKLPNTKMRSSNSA

On to AACCGATT, for which the binding signal is 10.1 upbm affinity estimate (log intensity, higher = more binding, comparable within an allelic series) in experiment [1] and 10.3 upbm affinity estimate (log intensity, higher = more binding, comparable within an allelic series) in [2].

CCCATAAA: the binding signal is 9.63 upbm affinity estimate (log intensity, higher = more binding, comparable within an allelic series) in experiment [3]; 12.8 upbm affinity estimate (log intensity, higher = more binding, comparable within an allelic series) in experiment [4]; 10.4 upbm affinity estimate (log intensity, higher = more binding, comparable within an allelic series) in [5]; 12.5 upbm affinity estimate (log intensity, higher = more binding, comparable within an allelic series) in [6]; 12.2 upbm affinity estimate (log intensity, higher = more binding, comparable within an allelic series) in experiment [7]; 13 upbm affinity estimate (log intensity, higher = more binding, comparable within an allelic series) in [8]. The binding signal in [9] was 11 upbm affinity estimate (log intensity, higher = more binding, comparable within an allelic series); in [10], 12.8 upbm affinity estimate (log intensity, higher = more binding, comparable within an allelic series); in [11], 12.3 upbm affinity estimate (log intensity, higher = more binding, comparable within an allelic series); in experiment [12], 11.9 upbm affinity estimate (log intensity, higher = more binding, comparable within an allelic series); in experiment [13], 12 upbm affinity estimate (log intensity, higher = more binding, comparable within an allelic series); in experiment [14], 12 upbm affinity estimate (log intensity, higher = more binding, comparable within an allelic series). Moreover, the binding signal in experiment [15] is 11.2 upbm affinity estimate (log intensity, higher = more binding, comparable within an allelic series); in experiment [16], 8.63 upbm affinity estimate (log intensity, higher = more binding, comparable within an allelic series).

CCAGCTGC: the binding signal was 8.15 upbm affinity estimate (log intensity, higher = more binding, comparable within an allelic series) in [1]; 8.27 upbm affinity estimate (log intensity, higher = more binding, comparable within an allelic series) in experiment [17]; 8.21 upbm affinity estimate (log intensity, higher = more binding, comparable within an allelic series) in experiment [2]; 7.42 upbm affinity estimate (log intensity, higher = more binding, comparable within an allelic series) in experiment [18]; 7.3 upbm affinity estimate (log intensity, higher = more binding, comparable within an allelic series) in experiment [19]; 7.2 upbm affinity estimate (log intensity, higher = more binding, comparable within an allelic series) in experiment [20].

As to ATTATTAC, the binding signal in [3] was 10 upbm affinity estimate (log intensity, higher = more binding, comparable within an allelic series); in experiment [4] it was 12.5 upbm affinity estimate (log intensity, higher = more binding, comparable within an allelic series); in experiment [5], 11.2 upbm affinity estimate (log intensity, higher = more binding, comparable within an allelic series); in experiment [6], 12.1 upbm affinity estimate (log intensity, higher = more binding, comparable within an allelic series); in experiment [21], 10 upbm affinity estimate (log intensity, higher = more binding, comparable within an allelic series); in [8], 12.6 upbm affinity estimate (log intensity, higher = more binding, comparable within an allelic series). In addition, the binding signal in [10] is 12.5 upbm affinity estimate (log intensity, higher = more binding, comparable within an allelic series); in experiment [12], 11.6 upbm affinity estimate (log intensity, higher = more binding, comparable within an allelic series); in experiment [15], 11 upbm affinity estimate (log intensity, higher = more binding, comparable within an allelic series); in experiment [16], 8.99 upbm affinity estimate (log intensity, higher = more binding, comparable within an allelic series); in experiment [22], 11.7 upbm affinity estimate (log intensity, higher = more binding, comparable within an allelic series).

Regarding CGGGCGCA, the binding signal in experiment [1] is 7.97 upbm affinity estimate (log intensity, higher = more binding, comparable within an allelic series); in experiment [17], 7.92 upbm affinity estimate (log intensity, higher = more binding, comparable within an allelic series); in experiment [2], 7.91 upbm affinity estimate (log intensity, higher = more binding, comparable within an allelic series); in experiment [18], 6.81 upbm affinity estimate (log intensity, higher = more binding, comparable within an allelic series); in [19], 6.96 upbm affinity estimate (log intensity, higher = more binding, comparable within an allelic series); in [20] it was 6.94 upbm affinity estimate (log intensity, higher = more binding, comparable within an allelic series).

Turning to ATAATCGG, the binding signal is 10.6 upbm affinity estimate (log intensity, higher = more binding, comparable within an allelic series) in experiment [1] and 10.7 upbm affinity estimate (log intensity, higher = more binding, comparable within an allelic series) in [2].

Regarding CGATTACG, the binding signal in experiment [1] is 10.5 upbm affinity estimate (log intensity, higher = more binding, comparable within an allelic series); in [5], 9.64 upbm affinity estimate (log intensity, higher = more binding, comparable within an allelic series); in experiment [16], 8.74 upbm affinity estimate (log intensity, higher = more binding, comparable within an allelic series).

As for CATTAATA, the binding signal in experiment [3] is 10.2 upbm affinity estimate (log intensity, higher = more binding, comparable within an allelic series); in experiment [4], 12.7 upbm affinity estimate (log intensity, higher = more binding, comparable within an allelic series); in [5] it was 11.5 upbm affinity estimate (log intensity, higher = more binding, comparable within an allelic series); in [6], 12.2 upbm affinity estimate (log intensity, higher = more binding, comparable within an allelic series); in experiment [23], 11.6 upbm affinity estimate (log intensity, higher = more binding, comparable within an allelic series); in experiment [21] it was 10.1 upbm affinity estimate (log intensity, higher = more binding, comparable within an allelic series). The binding signal in [7] was 12 upbm affinity estimate (log intensity, higher = more binding, comparable within an allelic series); in experiment [24], 13.6 upbm affinity estimate (log intensity, higher = more binding, comparable within an allelic series); in experiment [8] it was 12.6 upbm affinity estimate (log intensity, higher = more binding, comparable within an allelic series); in experiment [10] it was 12.6 upbm affinity estimate (log intensity, higher = more binding, comparable within an allelic series); in experiment [12] it was 11.9 upbm affinity estimate (log intensity, higher = more binding, comparable within an allelic series); in experiment [14] it was 11.7 upbm affinity estimate (log intensity, higher = more binding, comparable within an allelic series). The binding signal in experiment [15] was 11.1 upbm affinity estimate (log intensity, higher = more binding, comparable within an allelic series); in experiment [16], 9 upbm affinity estimate (log intensity, higher = more binding, comparable within an allelic series); in experiment [22], 11.9 upbm affinity estimate (log intensity, higher = more binding, comparable within an allelic series).

Turning to CACATTAG, the binding signal in experiment [1] was 11 upbm affinity estimate (log intensity, higher = more binding, comparable within an allelic series); in experiment [25], 8.26 upbm affinity estimate (log intensity, higher = more binding, comparable within an allelic series); in experiment [26], 10.6 upbm affinity estimate (log intensity, higher = more binding, comparable within an allelic series); in experiment [18] it was 11.3 upbm affinity estimate (log intensity, higher = more binding, comparable within an allelic series); in experiment [19], 10.8 upbm affinity estimate (log intensity, higher = more binding, comparable within an allelic series); in experiment [27], 8.21 upbm affinity estimate (log intensity, higher = more binding, comparable within an allelic series). Besides, the binding signal in [20] is 11 upbm affinity estimate (log intensity, higher = more binding, comparable within an allelic series).

On to CCATTAAA, for which the binding signal in experiment [3] was 10.1 upbm affinity estimate (log intensity, higher = more binding, comparable within an allelic series); in experiment [4] it was 13 upbm affinity estimate (log intensity, higher = more binding, comparable within an allelic series); in [5], 11.5 upbm affinity estimate (log intensity, higher = more binding, comparable within an allelic series); in experiment [6], 12.5 upbm affinity estimate (log intensity, higher = more binding, comparable within an allelic series); in [21] it was 9.87 upbm affinity estimate (log intensity, higher = more binding, comparable within an allelic series); in [7], 12.4 upbm affinity estimate (log intensity, higher = more binding, comparable within an allelic series). The binding signal is 13.1 upbm affinity estimate (log intensity, higher = more binding, comparable within an allelic series) in experiment [8]; 10.6 upbm affinity estimate (log intensity, higher = more binding, comparable within an allelic series) in [9]; 13 upbm affinity estimate (log intensity, higher = more binding, comparable within an allelic series) in experiment [10]; 11.9 upbm affinity estimate (log intensity, higher = more binding, comparable within an allelic series) in experiment [11]; 12.2 upbm affinity estimate (log intensity, higher = more binding, comparable within an allelic series) in experiment [12]; 12.2 upbm affinity estimate (log intensity, higher = more binding, comparable within an allelic series) in experiment [18]. Further, the binding signal in experiment [13] is 11.6 upbm affinity estimate (log intensity, higher = more binding, comparable within an allelic series); in [14], 12.2 upbm affinity estimate (log intensity, higher = more binding, comparable within an allelic series); in experiment [15], 11.1 upbm affinity estimate (log intensity, higher = more binding, comparable within an allelic series); in experiment [19], 11.9 upbm affinity estimate (log intensity, higher = more binding, comparable within an allelic series); in [16], 8.59 upbm affinity estimate (log intensity, higher = more binding, comparable within an allelic series); in experiment [28] it was 10.9 upbm affinity estimate (log intensity, higher = more binding, comparable within an allelic series). Also, the binding signal in experiment [20] is 11.8 upbm affinity estimate (log intensity, higher = more binding, comparable within an allelic series); in experiment [22] it was 12 upbm affinity estimate (log intensity, higher = more binding, comparable within an allelic series).

In the case of CCTAATCG, the binding signal was 11.4 upbm affinity estimate (log intensity, higher = more binding, comparable within an allelic series) in experiment [1]; 12.5 upbm affinity estimate (log intensity, higher = more binding, comparable within an allelic series) in experiment [17]; 11.3 upbm affinity estimate (log intensity, higher = more binding, comparable within an allelic series) in [2]; 10.8 upbm affinity estimate (log intensity, higher = more binding, comparable within an allelic series) in [29].
